From PubChem BioAssay
Values without a mark were called inactive. Active and inactive are the calls of the source.

Experiment: basal CRE-LacZ reporter activity in PC12 – cell-based, unstimulated, primary screen (AID 1145)
Settings: no forskolin, luminescence, 4.5 h, higher = more signal, called active from +8 up or from −8 down
For CN1C2C=C(c3ccc(CO)cc3)C(C3C(=O)N(C(N)=O)C(=O)C32)C1C1CC1 (stereo unspecified), the z-score was -0.35.
COc1cc(Cc2cc3c(c(CCc4ccccc4)n2)[Si](C(C)C)(C(C)C)O[C@H]3c2ccccc2)cc(OC)c1OC gave a z-score of 0.875.
Work on C=CCOC(=O)[C@H]1[C@@H]2C(=O)O[C@@H](c3ccccc3)[C@@H](c3ccccc3)N2[C@@H](c2ccc(OCCOC(=O)[C@@H]3C[C@@H]4C(=O)N[C@@H](Cc5ccccc5)C(=O)N4[C@@H]3c3ccc(O)cc3)cc2)[C@]12C(=O)Nc1ccc(I)cc12 yielded a z-score of 0.81.
Compound CCOC(=O)C1=CC[C@@H](c2ccccc2)N(S(=O)(=O)c2ccc(C)cc2)[C@@H]1C#N has a z-score of -0.266.
Compound C=CC[C@]1(C(N)=O)N=C(c2ccc(OCCCO)cc2)O[C@H]1c1ccccc1N=[N+]=[N-] has a z-score of 0.432.
In the case of COc1ccc(CCNC(=O)[C@@H]2c3ccccc3C(=O)N(Cc3cc(F)cc(C(F)(F)F)c3)[C@H]2c2ccc(CO)cc2)cc1, the z-score is reported as 0.585.
In the case of CC(C)C[C@@H]1NC(=O)[C@@H]2C[C@H](C(=O)NCCCCCNC(=O)CS)[C@H](c3ccc(O)cc3)N2C1=O, the z-score is reported as -0.809.
Work on C=CCNC(=O)[C@@H]1[C@H]2C(=O)O[C@H](c3ccccc3)[C@H](c3ccccc3)N2[C@H](c2ccc(OCCO)cc2)[C@@]12C(=O)N(C(=O)OCCOC)c1ccccc12 yielded a z-score of 0.712.
For CCCCC(=C=CC[C@@H](O)c1ccccc1OCCO)C[C@@H](O)c1ccccn1, the z-score was 2.72.
For O=C1O[C@@H](c2ccccc2)[C@@H](c2ccccc2)N2[C@@H](c3ccccc3OCCO)[C@]3(C(=O)Nc4ccc(C#CC5(O)CCCCCC5)cc43)[C@@H](C(=O)N3CCCCCCC3)[C@H]12, the z-score was -0.168.
In the case of CCCCC(=C=CC[C@H](O)c1ccccc1OCCO)CCO, the z-score is reported as 4.29.
Work on C=CCNC(=O)[C@@H]1[C@H]2C(=O)O[C@H](c3ccccc3)[C@H](c3ccccc3)N2[C@H](c2ccc(OCCO)cc2)[C@@]12C(=O)Nc1ccc(C#CC3=CCCCC3)cc12 yielded a z-score of 0.299.
COCCOC(=O)N1C(=O)[C@@]2(c3cc(C#CCCO)ccc31)[C@H](c1ccc(O)cc1)N1[C@H](c3ccccc3)[C@H](c3ccccc3)OC(=O)[C@H]1[C@@H]2C(=O)NC[C@H](O)c1ccccc1 showed a z-score of 0.0776.
Compound [N-]=[N+]=Nc1ccccc1C[C@]1(C(=O)N2CCCCC2)N=C(c2ccc(OCCCO)cc2)O[C@H]1c1ccccc1 has a z-score of -0.506.
COc1c(C)cc(-c2nc(-c3ccccc3)c3c(c2C)CO[Si]3(C(C)C)C(C)C)cc1C showed a z-score of 0.54.
Work on CC(C)N1CC=CC23O[C@@H]4/C=C\CCCOC(=O)C4[C@H]2C(=O)N(C(C)CO)[C@@H]3C1=O (stereo partly specified) yielded a z-score of -1.58.
In the case of COC(=O)C1(CC(C)C)C=C2C(=C(C)C(=O)C2C)CN1 (stereo unspecified), the z-score is reported as 0.0041.
Work on COCCCNC(=O)[C@@]1(Cc2ccccc2I)c2ccccc2C(=O)N(C2CCCCC2)[C@H]1c1ccc(CO)cc1 yielded a z-score of 0.468.
O=C/C=C/c1ccc(-c2ccccc2)cc1 showed a z-score of 2.11.
Work on COC(=O)C(CC#Cc1ccc2c(c1)[C@]1(C(=O)N2)[C@H](C(=O)N2CCN(c3ncccn3)CC2)[C@H]2C(=O)O[C@H](c3ccccc3)[C@H](c3ccccc3)N2[C@@H]1c1ccc(O)cc1)C(=O)OC yielded a z-score of -0.0515.
With COc1ccc([Si](C)(C)[C@H]2[C@H](CC(=O)N3CCC[C@H]3CO)O[C@@]3(C(=O)N(C)c4ccccc43)[C@@H]2C)cc1 the z-score was 1.2.
With CCCC=C(CCC)[C@@H](NC(=O)c1ccc(C(=O)OC)cc1)c1ccc(C(=O)OC)cc1 the z-score was 1.53.
In the case of Cc1ccc(S(=O)(=O)N2[C@@H](c3ccccc3)C(C(=O)O)=CC[C@H]2c2ccc(F)cc2)cc1, the z-score is reported as -0.676.
Compound C=C(C(=O)CC[C@@H](OC(=O)c1ccccc1-c1ccccc1C(=O)O)c1cccc(OCCO)c1)C(C)C has a z-score of 2.16.
For COC(=O)c1c2oc(c1C(=O)OC)C(=O)N[C@H](Cc1ccccc1)Cn1cc(nn1)C1(CCCCC1)NC(=O)N[C@H](CO)CC2, the z-score was 8.64 (active).
In the case of C=CCNC(=O)[C@@H]1[C@H]2C(=O)O[C@H](c3ccccc3)[C@H](c3ccccc3)N2[C@H](c2ccc(O)cc2)[C@@]12C(=O)Nc1ccc(C#CC3=CCCCC3)cc12, the z-score is reported as 0.119.
Work on CC(C)(C)OC(=O)CC[C@]1(C(=O)N2CCOCC2)COC(c2ccc(OCCCO)cc2)=N1 yielded a z-score of 1.34.
In the case of C=CC[C@]1(C(=O)NCC(O)CO)N=C(c2ccc(OCCCO)cc2)O[C@H]1c1ccccc1CN=[N+]=[N-] (stereo partly specified), the z-score is reported as 0.652.
For CCOC(=O)C1=CCC(c2cccn2C(=O)OC(C)(C)C)N(S(=O)(=O)c2ccc(C)cc2)C1 (stereo unspecified), the z-score was 0.136.
COc1cc(Cc2cc3c(c(-c4ccccc4)n2)[Si](C(C)C)(C(C)C)OC3)cc(OC)c1OC showed a z-score of -0.113.
COCCCNC(=O)[C@@]1(Cc2ccccc2I)c2ccccc2C(=O)N(Cc2ccccc2C(F)(F)F)[C@H]1c1ccc(CO)cc1 showed a z-score of -0.619.
Compound COc1ccc(CCNC(=O)[C@@H]2c3ccccc3C(=O)N(C(C)C)[C@H]2c2ccc(CO)cc2)cc1 has a z-score of 0.351.
With Cc1ccc(N2C(=O)c3ccccc3[C@@H](C(=O)NCCN3CCOCC3)[C@@H]2c2ccc(CO)cc2)nc1 the z-score was 0.145.
COc1cc2c(cc1O)C(C)N(Cc1sc3ccccc3c1Cl)CC2 (stereo unspecified) gave a z-score of -0.258.
With CC(C)(C)OC(=O)CC[C@@]1(C(=O)N2CCOCC2)N=C(c2ccc(OCCCO)cc2)O[C@@H]1c1ccccc1CN=[N+]=[N-] the z-score was 0.311.
In the case of CC[C@@H](O[Si](C#C[Si](C(C)C)(C(C)C)C(C)C)(C(C)C)C(C)C)c1cn([C@H](C)c2ccccc2)nn1, the z-score is reported as -0.374.
